# Results reported in PubChem BioAssay (NCI).
# Where “and” joins values, the source holds several entries; their conditions need not be identical. Equal values may be shown once. This is part of a sample that, as a whole, favours compounds with a hit. Of some 79,000 tested, about 15% had one in any assay. Calls of active or inactive are those of the source. Cut-off read from the data, not from the text of the source: active = growth inhibition above about 70%; inactive = the rest.
# Assay: NCI Yeast Anticancer Drug Screen. Data for the bub3 strain (AID 167)
# Settings: S. cerevisiae bub3 mutant strain, at 5.0 µM (retest, dose inferred, filed as 0.5), active compounds read high
# Procedure, shortened: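 Growth of a checkpoint-deficient yeast mutant is measured after compound exposure. Values represent inhibition relative to vehicle.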
row,Compound,growth inhibition
1,CCc1c(Cl)c(C)cc(O)c1Cl,3% (inactive)
2,O=C(/C=C(/c1ccccc1)N1CCCCC1)c1ccccc1,34% (inactive)
3,CCCC(=O)Oc1ccc(/C=N/NC(N)=S)nc1,-4% (inactive)
4,CCc1nc2ccc(NCCN(C)C)c3c(=O)c4ccccc4n1c23,4% (inactive)
5,Cc1sc2ccc3ccccc3c2[n+]1C,23% (inactive) and -18% (inactive)
6,COc1c(O)c(C=O)c(Br)c(C=O)c1O,-1% (inactive)
7,Cc1ccc(Cl)cc1NC(=O)OCCN(C)C(=O)Nc1cc(Cl)ccc1C,13% (inactive)
8,Cc1nc2ccccc2nc1NNc1ccccc1,38% (inactive)

# Same assay, conditions: S. cerevisiae bub3 mutant strain, at 11.0 µM, active compounds read high
row,Compound,growth inhibition
1,CN(C)c1ccc(C2CC(C)(O)Oc3cc4c(cc32)OCO4)cc1 (stereo unspecified),3% (inactive)
2,O=P(NC1CCCCC1)(OCc1ccccc1)OCc1ccccc1,3% (inactive)
3,COc1oc(C(=O)NC2CCCCC2)c(-c2ccc(Cl)cc2)c1S(=O)(=O)c1ccccc1,47% (inactive)
4,C[Si](C)(C)/C=C/CCNC(C#N)c1ccccc1 (stereo unspecified),38% (inactive)
5,CCOc1ccc(NC(=O)C2=C(C)NC(C)=C(C(=O)Nc3ccc(OCC)cc3)C2c2cccc([N+](=O)[O-])c2)cc1,1% (inactive)
6,CN(C)CCOC1(Cc2ccc(F)cc2)CCC(C(C)(C)C)CC1 (stereo unspecified),-1% (inactive)
7,CC1(C)CC(=O)C(/C=N/c2nc(-c3ccccc3)cs2)=C(O)C1,-1% (inactive)
8,CC(=O)Nc1ccc2c(c1)Cc1cc(N=C3C=CC(=O)O3)ccc1-2,72% (active)
9,O=C1C=C(Cl)C(=O)C(c2ccc(Cl)cc2)=C1,62% (inactive)
10,CNCCCNc1c2ccccc2nc2cccc([N+](=O)[O-])c12,92% (active)
11,CCCCCCCCCCCC(O)S(=O)(=O)O (stereo unspecified),-2% (inactive)
12,CC(C)OC(=O)c1ccc(CCc2cc(O)c(Br)cc2O)cc1,52% (inactive)
13,CCc1cc(O)c(Cl)c(C)c1Cl,5% (inactive)
14,C(=Nc1ccc(-c2cc(-c3ccccc3)nc3ccc4ccccc4c23)cc1)c1ccccc1,-5% (inactive)
15,CSc1nc(C)c(CCOC(C)=O)c(N=P(c2ccccc2)(c2ccccc2)c2ccccc2)n1,3% (inactive)
16,CS(=O)(=O)SCc1ccc([N+](=O)[O-])cc1,97% (active)
17,COC1=C(OC)C(=O)C(Sc2ccc3ccccc3c2)=CC1=O,-3% (inactive)
18,COc1nc2c(c(=O)n1C)N=C(c1ccccc1)[C@H](C(CC(=O)c1ccccc1)c1ccccc1)C(c1ccccc1)N2 (stereo partly specified),9% (inactive)
19,Cc1cc(-c2cc(C)c(O)c(C(C)(C)C)c2)cc(C(C)(C)C)c1O,24% (inactive)
20,Nc1cc(N)c(N=Nc2cccc3c(S(=O)(=O)O)cccc23)cc1N=Nc1cc([N+](=O)[O-])ccc1O,10% (inactive)

row,Compound,growth inhibition
1,Nc1ccc(F)cc1S,18% (inactive)
2,Brc1ccccc1-c1ncc(-c2ccccc2)o1,52% (inactive)
3,COc1cc(C2SCC(=O)N2c2ccc(-c3ccc(-n4c(-c5ccccc5)nc5ccccc5c4=O)cc3)cc2)ccc1O (stereo unspecified),19% (inactive)
4,Nc1ncnc2c1ncn2C1OC(CO)CC1O (stereo unspecified),34% (inactive)
5,COc1cc(CSc2ccc(O)cc2)cc(O)c1O,11% (inactive)
6,CCOC(=O)C1N=[N+](c2ccccc2)C(=O)/C1=C\n1c(=S)[nH]c2ccc([N+](=O)[O-])cc21 (stereo unspecified),1% (inactive)
7,CNC(=O)OCc1c(COC(=O)NC)c2n(c1C)-c1ccc(OC)cc1CCC2,-30% (inactive)
8,O=C(NNc1ccccc1)c1ccc(Cl)c(Cl)c1,-7% (inactive)
9,Cc1ccc(CC2(OCCN(C)C)CCC(C(C)(C)C)CC2)cc1 (stereo unspecified),-11% (inactive)
10,C[C@]12CC[C@H](O)CC1=CC[C@@H]1C2CC[C@]2(C)C(=O)NC(=O)CC12 (stereo partly specified),-12% (inactive)
11,CCCC/C=C/C(C)(C(=O)OCC)C(=O)OCC,-6% (inactive)
12,CCc1c(Cl)c(C)cc(O)c1Cl,-7% (inactive)
13,O=C(/C=C(/c1ccccc1)N1CCCCC1)c1ccccc1,7% (inactive)
14,CCCC(=O)Oc1ccc(/C=N/NC(N)=S)nc1,-9% (inactive)
15,CCc1nc2ccc(NCCN(C)C)c3c(=O)c4ccccc4n1c23,5% (inactive)
16,Cc1sc2ccc3ccccc3c2[n+]1C,-28% (inactive)
17,COc1c(O)c(C=O)c(Br)c(C=O)c1O,3% (inactive)
18,Cc1ccc(Cl)cc1NC(=O)OCCN(C)C(=O)Nc1cc(Cl)ccc1C,-42% (inactive)
19,Cc1nc2ccccc2nc1NNc1ccccc1,28% (inactive)

# Same assay, conditions: S. cerevisiae bub3 mutant strain, at 33.0 µM, active compounds read high
row,Compound,growth inhibition
1,CN(C)c1ccc(C2CC(C)(O)Oc3cc4c(cc32)OCO4)cc1 (stereo unspecified),10% (inactive)
2,O=P(NC1CCCCC1)(OCc1ccccc1)OCc1ccccc1,5% (inactive)
3,COc1oc(C(=O)NC2CCCCC2)c(-c2ccc(Cl)cc2)c1S(=O)(=O)c1ccccc1,90% (active)
4,C[Si](C)(C)/C=C/CCNC(C#N)c1ccccc1 (stereo unspecified),43% (inactive)
5,CCOc1ccc(NC(=O)C2=C(C)NC(C)=C(C(=O)Nc3ccc(OCC)cc3)C2c2cccc([N+](=O)[O-])c2)cc1,54% (inactive)
6,CN(C)CCOC1(Cc2ccc(F)cc2)CCC(C(C)(C)C)CC1 (stereo unspecified),7% (inactive)
7,CC1(C)CC(=O)C(/C=N/c2nc(-c3ccccc3)cs2)=C(O)C1,23% (inactive)
8,CC(=O)Nc1ccc2c(c1)Cc1cc(N=C3C=CC(=O)O3)ccc1-2,99% (active)
9,O=C1C=C(Cl)C(=O)C(c2ccc(Cl)cc2)=C1,98% (active)
10,CNCCCNc1c2ccccc2nc2cccc([N+](=O)[O-])c12,98% (active)
11,CCCCCCCCCCCC(O)S(=O)(=O)O (stereo unspecified),0% (inactive)
12,CC(C)OC(=O)c1ccc(CCc2cc(O)c(Br)cc2O)cc1,98% (active)
13,CCc1cc(O)c(Cl)c(C)c1Cl,31% (inactive)
14,C(=Nc1ccc(-c2cc(-c3ccccc3)nc3ccc4ccccc4c23)cc1)c1ccccc1,14% (inactive)
15,CSc1nc(C)c(CCOC(C)=O)c(N=P(c2ccccc2)(c2ccccc2)c2ccccc2)n1,3% (inactive)
16,CS(=O)(=O)SCc1ccc([N+](=O)[O-])cc1,99% (active)
17,COC1=C(OC)C(=O)C(Sc2ccc3ccccc3c2)=CC1=O,89% (active)
18,COc1nc2c(c(=O)n1C)N=C(c1ccccc1)[C@H](C(CC(=O)c1ccccc1)c1ccccc1)C(c1ccccc1)N2 (stereo partly specified),18% (inactive)
19,Cc1cc(-c2cc(C)c(O)c(C(C)(C)C)c2)cc(C(C)(C)C)c1O,40% (inactive)
20,Nc1cc(N)c(N=Nc2cccc3c(S(=O)(=O)O)cccc23)cc1N=Nc1cc([N+](=O)[O-])ccc1O,0% (inactive)

row,Compound,growth inhibition
1,Nc1ccc(F)cc1S,73% (active)
2,Brc1ccccc1-c1ncc(-c2ccccc2)o1,74% (active)
3,COc1cc(C2SCC(=O)N2c2ccc(-c3ccc(-n4c(-c5ccccc5)nc5ccccc5c4=O)cc3)cc2)ccc1O (stereo unspecified),23% (inactive)
4,Nc1ncnc2c1ncn2C1OC(CO)CC1O (stereo unspecified),77% (active)
5,COc1cc(CSc2ccc(O)cc2)cc(O)c1O,9% (inactive)
6,CCOC(=O)C1N=[N+](c2ccccc2)C(=O)/C1=C\n1c(=S)[nH]c2ccc([N+](=O)[O-])cc21 (stereo unspecified),3% (inactive)
7,CNC(=O)OCc1c(COC(=O)NC)c2n(c1C)-c1ccc(OC)cc1CCC2,97% (active)
8,O=C(NNc1ccccc1)c1ccc(Cl)c(Cl)c1,2% (inactive)
9,Cc1ccc(CC2(OCCN(C)C)CCC(C(C)(C)C)CC2)cc1 (stereo unspecified),6% (inactive)
10,C[C@]12CC[C@H](O)CC1=CC[C@@H]1C2CC[C@]2(C)C(=O)NC(=O)CC12 (stereo partly specified),60% (inactive)
11,CCCC/C=C/C(C)(C(=O)OCC)C(=O)OCC,-1% (inactive)
12,CCc1c(Cl)c(C)cc(O)c1Cl,20% (inactive)
13,O=C(/C=C(/c1ccccc1)N1CCCCC1)c1ccccc1,19% (inactive)
14,CCCC(=O)Oc1ccc(/C=N/NC(N)=S)nc1,-20% (inactive)
15,CCc1nc2ccc(NCCN(C)C)c3c(=O)c4ccccc4n1c23,3% (inactive)
16,Cc1sc2ccc3ccccc3c2[n+]1C,14% (inactive)
17,COc1c(O)c(C=O)c(Br)c(C=O)c1O,54% (inactive)
18,Cc1ccc(Cl)cc1NC(=O)OCCN(C)C(=O)Nc1cc(Cl)ccc1C,-36% (inactive)
19,Cc1nc2ccccc2nc1NNc1ccccc1,51% (inactive)
